Values joined by “and” are separate entries in the source; they are usually repeats but may differ in a detail not shown here. Identical values can stand only once. Active and inactive are the calls of the source.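 The calls were made as follows, unless noted: active = compounds whose cell count with miR-34 switched on is under 0.7 times the count with it off; inactive = the rest.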
What was measured:
[1] = liver-stage malaria parasite growth inhibition, primary screen, cell-based, HepG2, luciferase luminescence, HepG2 viability (AID 624349; in the data active = parasite load remaining mostly below about 12%, no sharp cut-off; inactive = mostly above about 10%;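 also: 100% = mean of DMSO negative control wells on the same plate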); conditions: P. berghei liver stage in HepG2, luciferase luminescence, concentration not given here; parasite load remaining: stronger effect = lower value; viability: measured here: HepG2 viability without parasites
[2] = stimulators of nuclear beta-catenin in C2C12, primary screen, imaging, WNT3A-conditioned medium, mouse C2C12, NPC library (AID 1117326; in the data active = nuclear beta-catenin stimulation mostly above about 4.2%, no sharp cut-off; inactive = mostly below about 10%; also: reference of the scale not given here); conditions: stronger effect = higher value
[3] = stimulators of insulin release from INS-1E, primary screen, cell-based, 5 mM glucose, NPC library (AID 1117329;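 active = compound raises insulin release from rat beta cells at 5 mM glucose, no numeric limit stated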; also: reference of the scale not given here); conditions: rat INS-1E insulin secretion, at 10 µM, stronger effect = higher value
[4] = growth inhibition of GSK3B-pretreated HCT116 cells – cell-based, CellTiter-Glo, 0.2 to 20 µM (AID 1117336;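 active = compounds lowering colon cancer cell viability after pretreatment blocking the GSK3B kinase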); conditions: HCT116 viability after GSK3B inhibitor, at 20 µM, stronger effect = higher value
[5] = inhibition of endothelial tube formation, primary screen, imaging, VEGF stimulated, CD31 staining, tube area, NPC library (AID 1117340;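 active = compound that reduces growth-factor-driven endothelial tube area in a mixed cell culture, no cutoff stated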); conditions: VEGF-stimulated ADSC/ECFC co-culture, at 10 µM, stronger effect = higher value
[6] = glucagon-like peptide 1 release enhancers, primary assay, NCI-H716 cell line, NPC library (AID 1117341;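 active = compound raises GLP1 secretion from the human gut endocrine cells, with no numeric limit stated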; also: reference of the scale not given here); conditions: NCI-H716 cells, at 10 µM, stronger effect = higher value
[7] = HCT116 colon cancer cell growth inhibition, primary screen, CellTiter-Glo luminescence, NPC library (AID 1117342;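 active = compounds that lower survival of HCT116 colon cancer cells in the luminescence readout, no numeric limit stated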); conditions: at 20 µM (top of the series)
[8] = CellTiter-Glo luminescent readout of SW480 viability loss, NPC library primary (AID 1117343;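 active = compounds that lower viability of the colon cancer cells in the luminescence readout, with no numeric limit stated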); conditions: CellTiter-Glo luminescence; at 20 µM (top of the series) unless noted
[9] = decreased DLD-1 cellular survival, CellTiter-Glo luminescent readout, NPC compound collection, primary HTS (AID 1117346;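 active = compounds that lower survival of DLD-1 colon cancer cells in the luminescence readout, no cutoff given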); conditions: DLD-1 viability, CellTiter-Glo luminescence; at 20 µM (top of the series)
[10] = test system: Aerobactin synthetase IucA (Klebsiella pneumoniae); assay: IucA aerobactin synthetase inhibitors, biochemical, Tocris library, absorbance (AID 1345561; call rule not given here;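 also: 100% = enzyme without compound and 0% = no enzyme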); conditions: purified IucA enzyme assay, absorbance (OD) read-out; stronger effect = lower value;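 tested at 8 µM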
[11] = sensitizers of A549 cells to miR-34 induction, primary screen, imaging, A549 dox-inducible miR-34, nuclei and caspase counts (AID 1347080); conditions: A549 miR-34 inducible, Hoechst nuclei count, 48 h
[12] = survival rescue of mitochondrial mutant cells in low glucose, primary screen, MELAS cybrids, Rieske KO mouse fibroblasts, CellTiter-Glo (AID 1508586;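 active = mean z-score across replicates of 1.96 or higher in either the MELAS or the Rieske mutant cell line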;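 also: z relative to plate mean and SD of compound and empty wells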)
[13] = viability rescue of complex I mutant cybrids, primary screen, cell-based, galactose medium, ATP luminescence (AID 1645843;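 active = z-score of at least 1.8 in each of two replicates, scored against plate mean and spread of sample wells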;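 also: positive z means more ATP and so rescue of galactose-driven cybrid death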); conditions: complex I mutant cybrid cells, 72 h, stronger effect = higher value
[14] = stronger effect = lower value, cell number ratio, induced over uninduced
[15] = measured here: relative caspase fold change +Dox/-Dox
[16] = measured here: total cells with miR-34 induction, stronger effect = lower value
[17] = measured here: total cells without miR-34 induction
[18] = MELAS cybrid survival, CellTiter-Glo 48 h, stronger effect = higher value
[19] = Rieske KO mouse fibroblast survival, CellTiter-Glo 72 h

Row | SMILES | parasite load remaining [1] | viability [1] | nuclear beta-catenin stimulation ([2]; at 10 µM) | nuclear beta-catenin stimulation ([2]; stimulation, at 2 µM) | insulin secretion stimulation [3] | viability decrease [4] | tube area decrease [5] | GLP1 secretion stimulation [6] | inhibition of viability [7] | viability decrease (inhibition) [8] | viability decrease (inhibition) [9] | remaining activity [10] | fold change [11, 14] | fold change [11, 15] | cell count [11, 16] | cell count [11, 17] | z-score [12, 18] | z-score [12, 19] | z-score [13]
1 | CN=C(NC#N)Nc1ccc(C2=NNC(=O)CC2C)cc1 (stereo not drawn) | 25% (inactive) | 67% | -0.7% (inactive) | -0.1% | 0.3% (inactive) | -15.4% (inactive) | -8.1% (inactive) | -1.9% (inactive) | -3.9% (inactive) | 4.1% (inactive) | -10.5% (inactive) | 117% (inactive) | 0.976 (inactive) and 0.925 (inactive) and 0.857 (inactive) | 0.912 and 0.898 and 1.1 | 6170 and 8930 and 9670 | 6320 and 9660 and 11300 | 0.199 (inactive) | 0.162 | 0.095 (inactive) and 0.625 (inactive)
2 | CN(C)C/C=C(/c1ccc(Br)cc1)c1cccnc1 | 94.7% (inactive) and 60.5% (inactive) | 85.2% and 195% | 1.1% (inactive) | -0.9% | 45% (active) | -1.3% (inactive) | 9.7% (inactive) | 8% (inactive) | 41.9% (inactive) | 52.1% (active) | 5.9% (inactive) | 124% (inactive) | 1.02 (inactive) and 0.948 (inactive) and 0.885 (inactive) | 0.961 and 0.963 and 4.02 | 8760 and 8650 and 11500 | 8570 and 9130 and 13000 |  |  | -0.1 (inactive) and -0.42 (inactive)
3 | Cc1ccc2c(c1)c1c3n2CCNC3CCC1 (stereo not drawn) | 192% (inactive) | 76.9% | 3% (inactive) | 2% | 0.5% (inactive) | -63.6% (inactive) | 18.5% (inactive) | 11.2% (inactive) | 44% (inactive) | 73.4% (active) | 29.4% (inactive) | 98.7% (inactive) | 0.931 (inactive) and 0.909 (inactive) | 0.816 and 0.659 | 8540 and 8100 | 9170 and 8920 | 0.468 (inactive) | -0.847 | -0.41 (inactive)
4 | O=C(O)Cc1ccc(OCCNC[C@H](O)c2ccccc2)cc1 |  |  | 23.3% (inactive) | -5% | 0.6% (inactive) | -5.3% (inactive) | -9.4% (inactive) | -0.5% (inactive) | -1.1% (inactive) | 8.4% (inactive) | 19.5% (inactive) | 103% (inactive) | 0.89 (inactive) | 2.1 | 8910 | 10000 |  |  | 0.015 (inactive)
5 | COc1ccc(CCN(C)CCCN2CCc3cc(OC)c(OC)cc3CC2=O)cc1OC |  |  | 1.2% (inactive) | 0% | 10.7% (inactive) | -11.1% (inactive) | -12.6% (inactive) | 7.6% (inactive) | 7.5% (inactive) | -4.7% (inactive) | 12.1% (inactive) | 98.9% (inactive) | 0.903 (inactive) | 1.41 | 8020 | 8880 |  |  | -0.34 (inactive)
6 | Cc1cc(C)c(/C=C2\C(=O)Nc3ccccc32)[nH]1 | 27.2% (inactive) | 69.7% | 9.9% (inactive) | 0.7% | -0.8% (inactive) | 20.1% (inactive) | 99.7% (active) | 12.8% (inactive) | -18.7% (inactive) | 48.7% (inactive) | 37.2% (inactive) | 104% (inactive) | 1.05 (inactive) and 0.921 (inactive) and 0.87 (inactive) | 0.773 and 1.14 and 1.43 | 4600 and 5070 and 6640 | 4380 and 5510 and 7630 |  |  | 0.06 (inactive) and 0.095 (inactive)
7 | CN1CC(=O)N/C1=N/C(=O)Nc1cccc(Cl)c1 |  |  | 0.5% (inactive) | -0.6% | -2.5% (inactive) | -6.65% (inactive) | -5.1% (inactive) | 4.2% (inactive) | -16.7% (inactive) | 45.2% (inactive) | 3.8% (inactive) | 109% (inactive) | 0.899 (inactive) | 1.49 | 8750 | 9740 |  |  | 0.46 (inactive)
8 | O=C1c2ccccc2S(=O)(=O)N1CCCCN1CCN(c2ncccn2)CC1 |  |  | -1.2% (inactive) | 1.3% | 3.3% (inactive) | -7% (inactive) | 4.9% (inactive) | -1.9% (inactive) | 7.2% (inactive) | -2.4% (active) | -2.8% (inactive) | 111% (inactive) | 0.855 (inactive) | 1.78 | 8330 | 9750 | -0.295 (inactive) | -0.0604 | 0.135 (inactive)
9 | CC(C)C(=O)c1c(C(C)C)nn2ccccc12 | 83.4% (inactive) | 97% | -0.8% (inactive) | 0.4% | 24.5% (active) | 39.4% (inactive) | -13.6% (inactive) | 3.4% (inactive) | 31.8% (inactive) | 5% (inactive) | 1.8% (inactive) | 110% (inactive) | 1.02 (inactive) and 0.934 (inactive) and 0.944 (inactive) | 0.854 and 0.782 and 0.951 | 9930 and 7850 and 8420 | 9700 and 8400 and 8930 | 1.07 (inactive) and 0.83 (inactive) | -0.15 and -1.19 | 0.105 (inactive) and -0.07 (inactive) and 0.255 (inactive)
